Measured values reported in publication PMC4336329 (PLoS ONE, 2015).
Hit rate of the full screen: of about 310,000 compounds, about 14,000 (4.5%) showed an effect of 50% or more. The effect is printed as a negative number. The list comes from a sample in which strong results are over-represented; it also holds similar structures and randomly drawn compounds.

target: human ether-à-go-go-related gene (hERG) potassium channel (human, UniProt Q12809); assay: primary screen, population patch clamp on CHO cells stably expressing hERG; higher = less effect of the substance
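Note: peak tail current of the secondary pulse compared with the same well before compound.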

human ether-à-go-go-related gene (hERG) potassium channel, sequence (Q12809 whole entry, looked up): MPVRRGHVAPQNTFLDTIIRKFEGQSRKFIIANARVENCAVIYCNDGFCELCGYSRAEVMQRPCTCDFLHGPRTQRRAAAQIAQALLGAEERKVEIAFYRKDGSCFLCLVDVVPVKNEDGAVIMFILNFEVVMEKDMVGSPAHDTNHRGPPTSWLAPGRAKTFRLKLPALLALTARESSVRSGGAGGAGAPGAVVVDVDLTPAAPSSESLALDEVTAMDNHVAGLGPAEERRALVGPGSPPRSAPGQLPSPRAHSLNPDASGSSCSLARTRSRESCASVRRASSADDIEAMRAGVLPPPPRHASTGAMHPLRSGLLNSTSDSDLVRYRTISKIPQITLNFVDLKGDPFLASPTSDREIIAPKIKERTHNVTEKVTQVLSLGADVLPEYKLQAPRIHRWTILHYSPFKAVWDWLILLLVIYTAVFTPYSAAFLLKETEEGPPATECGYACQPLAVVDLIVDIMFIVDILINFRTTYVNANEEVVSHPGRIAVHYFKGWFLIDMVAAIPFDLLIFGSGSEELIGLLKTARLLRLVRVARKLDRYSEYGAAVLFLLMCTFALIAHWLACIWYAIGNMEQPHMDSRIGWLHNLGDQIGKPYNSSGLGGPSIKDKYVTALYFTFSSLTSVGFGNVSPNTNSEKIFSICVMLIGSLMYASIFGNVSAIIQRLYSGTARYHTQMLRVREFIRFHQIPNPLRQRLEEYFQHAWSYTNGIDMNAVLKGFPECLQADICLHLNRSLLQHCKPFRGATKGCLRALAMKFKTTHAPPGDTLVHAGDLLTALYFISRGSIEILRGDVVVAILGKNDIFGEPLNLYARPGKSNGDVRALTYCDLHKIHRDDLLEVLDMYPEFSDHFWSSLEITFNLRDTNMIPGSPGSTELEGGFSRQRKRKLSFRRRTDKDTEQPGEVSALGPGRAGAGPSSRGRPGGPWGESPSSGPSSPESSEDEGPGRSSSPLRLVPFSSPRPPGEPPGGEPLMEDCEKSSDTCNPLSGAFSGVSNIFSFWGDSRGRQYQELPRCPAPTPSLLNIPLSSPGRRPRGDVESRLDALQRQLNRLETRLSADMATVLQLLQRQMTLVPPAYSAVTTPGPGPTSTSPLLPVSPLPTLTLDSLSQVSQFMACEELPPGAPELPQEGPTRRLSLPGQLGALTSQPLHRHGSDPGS

Compound	hERG current change (%, negative = inhibition) at 10uM
Cc1ccc(C)c(NC(=O)CN(C)S(=O)(=O)c2ccc(F)cc2)c1	3.47%
O=C(Nc1ccc(OC(F)F)c(Cl)c1)[C@@H]1CCCN1C(=O)c1cccs1	-74.3%
CCOC(=O)C1CCCN(C(=O)c2ccc(CS(=O)(=O)c3ccc(C)cc3)o2)C1 (stereo not drawn)	-20.4%
CS(=O)(=O)c1cccc(C(=O)Nc2ccc(-c3nc4ccccc4[nH]3)cc2)c1	11.5%
CCOC(=O)Cn1c(=N)n(CCOc2ccc(OC)cc2)c2ccccc21.Cl	-56.4%
CCOC(=O)c1[nH]c2cc3c(cc2c1NC(=O)CN1CCc2ccccc2C1)OCO3	-0.934%
O=C(NCCCc1ccccc1)C1CCC(=O)N(Cc2ccc(Cl)cc2)C1 (stereo not drawn)	-61.3%
COC(=O)C1=C(c2ccc(S(C)(=O)=O)cc2)C[C@@H]2CC[C@H]1N2C(=O)NCCNC(C)=O	14.6%
COc1cccc(CN(C)C(=O)c2cc(S(=O)(=O)NC3CCCCC3)ccc2C)c1OC	-4.41%
CSc1ccc(CN(C)C(=O)c2cc(=O)c3ccccc3o2)cc1	-71.4%
COc1ccc(F)cc1C(=O)C1CCCN(Cc2ccc3c(c2)OCCO3)C1 (stereo not drawn)	-54.3%
CC1CCCN(CCC(=O)Nc2ccc(F)c(F)c2)C1 (stereo not drawn)	-30.1%
O=C(c1ccccc1[N+](=O)[O-])N1CCC(Cc2ccccc2)CC1	-19%
COc1cc(NC(=O)CCc2nnc3ccc(N4CCN(c5cccc(OC)c5)CC4)nn23)cc(OC)c1	7.07%
CC(C)CN1CCN(CCCc2ccccc2)C(CCO)C1 (stereo not drawn)	-35.5%
CCOC(=O)C1=C(C)Nc2nc(SC)nn2C1c1ccc(C(=O)OC)cc1 (stereo not drawn)	5.26%
O=C(CN1CCOCC1)Nc1ccc2c(c1)OCO2	17.3%
Cc1nn(C)c(C(=O)N/N=C/c2cc3c(cc2Br)OCO3)c1Br	11.2%
CC(C)CCNC1=CC(=O)CC(c2ccccc2)C1 (stereo not drawn)	-33.2%
CC(O)CN1CC(O)=C(c2nc3ccccc3s2)C1=N (stereo not drawn)	3.89%
CCCCC(=O)N1CCN(c2nc3ccc(F)cc3s2)CC1	-65.3%
O=C(CSCc1ccccc1)N1CCN(Cc2ccc3c(c2)OCO3)CC1	-22%

Compound	hERG current change (%, negative = inhibition) at 10uM
C=CCc1cccc(CNc2nc3ccccc3n2CCC)c1O	5.13%
O=C(CN1CCOCC1)N/N=C/c1ccc(-c2ccc(Br)cc2)o1	-67.1%
COC(=O)C(O)(c1ccc(NC(=O)c2ccco2)c(OC)c1)C(F)(F)F (stereo not drawn)	-6.24%
CC(=O)NCCc1ccc(S(=O)(=O)NCc2ccc3c(c2)OCO3)cc1	2.45%
CC(Oc1ccc(F)cc1)C(=O)Nc1cc(S(=O)(=O)N2CCOCC2)ccc1N1CCCC1 (stereo not drawn)	13.7%
O=C(c1cc(=O)[nH]c2ccccc12)N1CCN(c2ccc([N+](=O)[O-])cc2)CC1	-65.1%
COc1ccc(NC(C)C(=O)Nc2cc(C(F)(F)F)ccc2N2CCOCC2)c(OC)c1 (stereo not drawn)	-19.2%
O=C(CN1CCCCCCC1)N/N=C/c1ccccc1F	-35.6%
COc1ccc(CCn2c(=O)[nH]c3cc(C(=O)NCCCN4CCOCC4)ccc3c2=O)cc1OC	28.6%
Cc1sc2ncnc(N[C@@H](CCC(=O)O)C(=O)O)c2c1C	10.1%
CC(C)=Cc1oc2ccc([N+](=O)[O-])cc2c1N1CC(C)OC(C)C1 (stereo not drawn)	18.7%
COc1cccc(-n2c(=S)sc3c(=O)n(-c4ccccc4C)c(SCC(=O)O)nc32)c1	16.5%
CCOC(=O)C1CCCN(C(=O)/C=C/c2cccc([N+](=O)[O-])c2)C1 (stereo not drawn)	-41.8%
O=C(Cc1ccsc1)N1CCc2c([nH]c3ccccc23)C1c1ccccn1 (stereo not drawn)	4.87%
CC(=O)c1cccc(CN2CCCC(C(=O)Nc3cccc(-n4cccn4)c3)C2)c1 (stereo not drawn)	-23.9%
O=C(Nn1c(C2CCCCC2)nc2ccccc2c1=O)c1ccc(Cl)c([N+](=O)[O-])c1	-9.26%
CCOC(=O)C1CCN(c2nc3c(C)cccn3c(=O)c2/C=C(\C#N)S(=O)(=O)c2ccccc2)CC1	-18.1%
CS(=O)(=O)N1CCN(C(=O)Cc2ccc([N+](=O)[O-])cc2)CC1	0.692%
O=C(COC(=O)/C=C/c1cccs1)Nc1nc(-c2ccccc2)cs1	12.1%
CCCCOc1ccccc1C1NC(=O)NC(C)=C1C(=O)OCCOCC (stereo not drawn)	-8.27%
CC(C)(C)C(=O)Nc1ccccc1C(=O)Nc1ccccn1	3.65%
Cc1[nH]c(C)c(S(=O)(=O)N2CCN(c3cccc(C(F)(F)F)c3)CC2)c1C(=O)N1CCCCC1	-1.72%

Compound	hERG current change (%, negative = inhibition) at 10uM
Cc1ccc(Cn2c(=N)n(CC(O)c3ccco3)c3ccccc32)cc1.Cl (stereo not drawn)	-64.5%
CC(=O)N1CCN(Cc2nc3cc(NC(=O)c4cccc(Br)c4)ccc3n2C)CC1	-70%
O=C(Nc1nc2ccccc2n1CCN1CCCC1)C1CCCCC1	-58.6%
CN(C)P(=O)(NC(=O)c1cccn1C)N(C)C	47.3%
Cc1[nH]n(-c2ccccc2)c(=O)c1C=NC1CCCCC1	-10.5%
Cc1c(C(=O)NCCSCc2cccc(C(F)(F)F)c2)cnn1-c1ccc(Cl)cc1	-30.6%
Cc1ccc(NC(=S)N(C)C)cc1C	-4.6%
COc1cc2c(cc1OC)CN(Cc1ccc(OC)c(C)c1OC)CC2	-43.6%
O=C(NCC1CCN(Cc2ccccc2F)CC1)C1CCCN(c2ncnc3c2nc2n3CCCCC2)C1 (stereo not drawn)	-8.94%
Cc1cc(-n2cccn2)ccc1CN1CCN(C2CCCC2)C(CCO)C1 (stereo not drawn)	-73.5%
N#C/C(=N\Nc1ccccc1[N+](=O)[O-])C(=N)N1CCCCC1	33.8%
Cl.N=c1sccn1CC(=O)Nc1cc(S(=O)(=O)N2CCCC2)ccc1Cl	-39.5%
Cc1[nH]n(-c2ccccc2)c(=O)c1/C=N/n1c(C)nc2ccccc2c1=O	11.8%
CC(=O)c1cccc(NC(=O)/C(=C\c2ccco2)NC(=O)c2cccs2)c1	-9.8%
C=CCOc1ccccc1CN1CCC(Oc2ccc(C(=O)N3CCCC3)cc2)CC1	-41.8%
Cc1cccc(OCC(O)Cn2c(N3CCCCC3)nc3c2c(=O)n(C)c(=O)n3C)c1 (stereo not drawn)	-13.7%
Cc1cc(Nc2ccc(Br)cc2)nc(-c2ccccc2O)n1	19.9%
C/C(=C1\SC(N2CCOCC2)=NC1=O)c1ccccc1	-12.5%
CC(O)C(O)C(O)C(O)C1NCCS1 (stereo not drawn)	6.81%
COc1ccc(CN2CCC(Oc3ccc(C(=O)N4CCCC4)cc3)CC2)c(F)c1	-51.4%
COc1ccc(CNC(=O)CCCn2ccc3cc(S(=O)(=O)N4CCCC4)ccc32)cc1	-52%
Cc1cc(C)cc(SCc2noc(C(=O)NCCCN3CCOCC3)c2C(=O)NCCCN2CCOCC2)c1	-30.4%

Compound	hERG current change (%, negative = inhibition) at 10uM
Cc1cccc(C)c1NC(=O)CSc1nnc(Cn2nnc(-c3ccccc3)n2)n1-c1ccccc1	-22.3%
CCc1noc(C)c1C(=O)NNC(=O)c1ccccc1	-1.03%
O=C(Nc1ccc2snnc2c1)N1CCSCC1	6.76%
CCCCCn1c(=O)c(C(=O)OCC)c(Cl)c2ccccc21	-73.8%
O=C(NCCCN=C1NS(=O)(=O)c2ccccc21)c1ccc(S(=O)(=O)N2CCOCC2)cc1	4.24%
COc1ccc(CNC(=O)Cc2nn(C)c(=O)c3ccccc23)cc1	-14.2%
CN(C(=O)c1nn(C)c2c1CSc1ccccc1-2)c1ccccc1Cl	3.14%
CCOc1ccccc1C(=O)OCC(=O)NCCNC(=O)COC(=O)c1ccccc1OCC	5.95%
CCOC(=O)OC(C)OC1=C(C(=O)Nc2ccccn2)N(C)S(=O)(=O)c2ccccc21 (stereo not drawn)	16.1%
O=C(NCCc1ccc(F)cc1)c1ccc2c(=O)n3c(nc2c1)CCC3	-45.7%
O=C(Nc1cccc(C(=O)N2CCN(Cc3ccccc3)CC2)c1)c1ccccc1	-16.7%
CN1CCN(C(CNC(=O)Nc2ccc(Cl)cc2)c2ccc(F)cc2)CC1 (stereo not drawn)	-56.3%
CC(=O)N(Cc1ccco1)Cc1cc2cccc(C)c2n2nnnc12	-3.36%
COCCNC(=O)CCC1CCN(Cc2cccc(-c3ccc(C)o3)c2)CC1	-25.3%
COC(=O)C1=C(C(=O)OC)SC2(S1)C(C(=O)OC)=C(C(=O)OC)SC1=C2c2cc(C)cc(C)c2NC1(C)C	26.1%
COC(=O)c1oc2ccc(Br)cc2c1NC(=O)CCCN1C(=O)c2ccccc2C1=O	17.1%
COC(=O)c1[nH]c2ccccc2c1NC(=O)CN1CCN(C/C=C/c2ccccc2)CC1	-76.4%
C=CCN1C(=O)c2ccc(C(=O)N3CCN(S(=O)(=O)c4ccccc4Br)CC3)cc2C1=O	-41.2%
Cc1cccc(NC(=O)C2CCCN2/C=C/C(=O)C(F)(F)F)c1C (stereo not drawn)	4.61%
O=C(c1ccc(Cl)c(S(=O)(=O)N2CCCC2)c1)N1CCN(c2ccccn2)CC1	-31.3%
O=C(CO)N/N=C/c1ccccc1F	19.1%
